Laboratory results as given in PubChem BioAssay (NCATS).
Results filed as inconclusive are left out. Active and inactive are the calls of the source. Unless noted, the call rests on the fitted dose curve; in most records, active means well fitted curve in the direction sought with a large enough effect; inconclusive means small, poorly fitted or top-dose-only effect, or another doubt; inactive means no such curve, though single readings can be large; an effect the other way counts as inactive or inconclusive.

What was measured:
[1] = molecular target: D(1A) dopamine receptor (Homo sapiens) (UniProt P21728); assay: HTS Assay for Allosteric Agonists of the Human D1 Dopamine Receptor: Primary Screen for Potentiators (AID 488982); further: 0% is about no effect
Summary of the method: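 Tetracycline-induced HEK293 T-REx cells force-coupled to calcium signalling were incubated overnight at 30 C and dye-loaded at room temperature. Calcium flux over 180 s after compound addition flagged agonists; a further 180 s read after EC20 dopamine flagged potentiators.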

[2] = molecular target: D(1A) dopamine receptor (Homo sapiens) (UniProt P21728); assay: HTS Assay for Allosteric Agonists of the Human D1 Dopamine Receptor: Primary Screen for Antagonists (AID 488983);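 further: calcium flux response to an EC80 dopamine challenge measured with no-wash dye; on the % scale 0 is the no-effect control and ±100 the full control effect; nearly all actives have a fitted effect of over 65% in size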
Summary of the method: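 Tetracycline-induced HEK293 T-REx D1 line, force-coupled to calcium flux, read with no-wash calcium dye. Compound added after 10 s baseline, read 180 s for agonism, then EC80 dopamine added and read a further 180 s.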

[3] = molecular target: Thyrotropin-releasing hormone receptor (Homo sapiens) (UniProt P34981); assay: qHTS for Small Molecule Agonists and Allosteric Enhancers of Human TRH Receptor: Validation Screen for Agonists (AID 493127;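 active means calcium activation more than 3 SD above the typical response in the agonist read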; further: 0% is about no effect); conditions: TRH receptor agonist cell assay; at 2 µM; stronger effect = higher value
Summary of the method: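 TRHR cells loaded with fluo-8 calcium dye; FDSS kinetic fluorescence (Ex 480/Em 530) read at 1 s/cycle after 23 nL compound addition. Agonist-mode calcium response recorded before the 10 nM TRH (EC20) addition.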

[4] = Nrf2 qHTS screen for inhibitors: Validation (AID 493153; active means well fitted inhibition curve with a large enough effect in the main read-out, with a control signal flat, not every such curve was filed as active); conditions: viability change: measured here: cytotoxicity max response
Summary of the method: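 A549 cells carrying ARE-firefly luciferase reporter, 5000 cells/well in 5% FBS OPTI-MEM, treated with compound over a concentration series for 18-24 h at 37 C. Luciferase luminescence gave Nrf2 activity; CellTiter-Fluor fluorescence gave viability.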

[5] = molecular target: Galactokinase (Homo sapiens) (UniProt P51570); assay: qHTS Validation Assay for Inhibitors of Human Galactokinase (GALK) (AID 493189); further: 0% is about no effect
Summary of the method: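 Compounds were pin-transferred into ATP buffer, then GALK-galactose mix was added (final 5 nM enzyme, 100 uM galactose, 35 uM ATP). After 1 h at room temperature, remaining ATP was measured luminescently.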

[6] = Validation screen for small molecules that induce DNA re-replication in SW480 colon adenocarcinoma cells (AID 504364); further: 0% is about no effect
Summary of the method: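 SW480 cells (250/well) exposed 48 h at 37 C, 5% CO2, then Hoechst-stained 40 min. Nuclear DNA content imaged by fluorescence scanning (405 nm excitation, 500-530 nm emission); re-replication scored as increased nuclei with elevated intensity.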

[7] = molecular target: Peptidyl-prolyl cis-trans isomerase NIMA-interacting 1 (Homo sapiens) (UniProt Q13526); assay: qHTS Validation Assay to Find Inhibitors of Pin1 (AID 504536; active means well fitted inhibition curve with a large enough effect in the polarisation, with a control signal flat, not every such curve was filed as active; the % refers to the polarisation;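 further: 0% = full Pin1 enzyme wells and -100% = no-enzyme wells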)
Summary of the method: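 Fluorescence polarization competition: compounds (titration) displace HiFluor-488-labeled Pin1-1b peptide from Pin1 (0.3 uM final) in pH 7.5 HEPES buffer with DTT, 10 min at room temperature; %Activity normalized to no-enzyme wells, curves fitted.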

[8] = molecular target: ATP-dependent 6-phosphofructokinase (Trypanosoma brucei brucei) (UniProt O15648); assay: qHTS Assay to Find Inhibitors of T. brucei phosphofructokinase: hit validation (AID 492961);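 further: luminescence reports ADP formed as PFK phosphorylates fructose-6-phosphate with ATP; series mostly up to about 51 µM; on the % scale 0 is the no-effect control and ±100 the full control effect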
Summary of the method: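 Percent activity derived from corrected luminescence, normalized between 0x and 1x enzyme controls, then fitted to concentration-response curves. Conditions: 1.25 nM PFK, 0.1 mM ATP, 0.5 mM F6P, 45 min RT.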

[9] = Validation screen for small molecules that induce genotoxicity in human embryonic kidney (HEK293T) cells expressing luciferase-tagged ELG1 (AID 493106); further: potency means the concentration at half of the fitted maximal effect
Summary of the method: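 HEK293T cells expressing luciferase-tagged ELG1, 2,000 cells/well, exposed to compound 16 hr at 37 °C, 5% CO2. Luciferase read after ONE-Glo, 30 min at room temperature; increased signal indicates genetic stress.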

[10] = molecular target: ATPase family AAA domain-containing protein 5 (Homo sapiens) (UniProt Q96QE3); assay: Validation screen for small molecules that inhibit ELG1-dependent DNA repair in human embryonic kidney (HEK293T) cells expressing luciferase-tagged ELG1 (AID 493107);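 further: cells co-treated with the DNA-damaging agent 5-fluorouridine alongside compound; series mostly up to about 46 µM; on the % scale 0 is the no-effect control and ±100 the full control effect; inhibitors lower the ELG1-luciferase luminescence signal; nearly all actives have a fitted effect of over 70% in size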
Summary of the method: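 HEK293T cells expressing luciferase-tagged ELG1, 2,000 per well, treated with 5-fluorouridine plus compound for 16 h at 37 C. ONE-Glo luminescence after 30 min at room temperature reports ELG1 reporter level.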

Chain of ATPase family AAA domain-containing protein 5 (Homo sapiens) (Q96QE3 whole entry, looked up, the tested form may be a part): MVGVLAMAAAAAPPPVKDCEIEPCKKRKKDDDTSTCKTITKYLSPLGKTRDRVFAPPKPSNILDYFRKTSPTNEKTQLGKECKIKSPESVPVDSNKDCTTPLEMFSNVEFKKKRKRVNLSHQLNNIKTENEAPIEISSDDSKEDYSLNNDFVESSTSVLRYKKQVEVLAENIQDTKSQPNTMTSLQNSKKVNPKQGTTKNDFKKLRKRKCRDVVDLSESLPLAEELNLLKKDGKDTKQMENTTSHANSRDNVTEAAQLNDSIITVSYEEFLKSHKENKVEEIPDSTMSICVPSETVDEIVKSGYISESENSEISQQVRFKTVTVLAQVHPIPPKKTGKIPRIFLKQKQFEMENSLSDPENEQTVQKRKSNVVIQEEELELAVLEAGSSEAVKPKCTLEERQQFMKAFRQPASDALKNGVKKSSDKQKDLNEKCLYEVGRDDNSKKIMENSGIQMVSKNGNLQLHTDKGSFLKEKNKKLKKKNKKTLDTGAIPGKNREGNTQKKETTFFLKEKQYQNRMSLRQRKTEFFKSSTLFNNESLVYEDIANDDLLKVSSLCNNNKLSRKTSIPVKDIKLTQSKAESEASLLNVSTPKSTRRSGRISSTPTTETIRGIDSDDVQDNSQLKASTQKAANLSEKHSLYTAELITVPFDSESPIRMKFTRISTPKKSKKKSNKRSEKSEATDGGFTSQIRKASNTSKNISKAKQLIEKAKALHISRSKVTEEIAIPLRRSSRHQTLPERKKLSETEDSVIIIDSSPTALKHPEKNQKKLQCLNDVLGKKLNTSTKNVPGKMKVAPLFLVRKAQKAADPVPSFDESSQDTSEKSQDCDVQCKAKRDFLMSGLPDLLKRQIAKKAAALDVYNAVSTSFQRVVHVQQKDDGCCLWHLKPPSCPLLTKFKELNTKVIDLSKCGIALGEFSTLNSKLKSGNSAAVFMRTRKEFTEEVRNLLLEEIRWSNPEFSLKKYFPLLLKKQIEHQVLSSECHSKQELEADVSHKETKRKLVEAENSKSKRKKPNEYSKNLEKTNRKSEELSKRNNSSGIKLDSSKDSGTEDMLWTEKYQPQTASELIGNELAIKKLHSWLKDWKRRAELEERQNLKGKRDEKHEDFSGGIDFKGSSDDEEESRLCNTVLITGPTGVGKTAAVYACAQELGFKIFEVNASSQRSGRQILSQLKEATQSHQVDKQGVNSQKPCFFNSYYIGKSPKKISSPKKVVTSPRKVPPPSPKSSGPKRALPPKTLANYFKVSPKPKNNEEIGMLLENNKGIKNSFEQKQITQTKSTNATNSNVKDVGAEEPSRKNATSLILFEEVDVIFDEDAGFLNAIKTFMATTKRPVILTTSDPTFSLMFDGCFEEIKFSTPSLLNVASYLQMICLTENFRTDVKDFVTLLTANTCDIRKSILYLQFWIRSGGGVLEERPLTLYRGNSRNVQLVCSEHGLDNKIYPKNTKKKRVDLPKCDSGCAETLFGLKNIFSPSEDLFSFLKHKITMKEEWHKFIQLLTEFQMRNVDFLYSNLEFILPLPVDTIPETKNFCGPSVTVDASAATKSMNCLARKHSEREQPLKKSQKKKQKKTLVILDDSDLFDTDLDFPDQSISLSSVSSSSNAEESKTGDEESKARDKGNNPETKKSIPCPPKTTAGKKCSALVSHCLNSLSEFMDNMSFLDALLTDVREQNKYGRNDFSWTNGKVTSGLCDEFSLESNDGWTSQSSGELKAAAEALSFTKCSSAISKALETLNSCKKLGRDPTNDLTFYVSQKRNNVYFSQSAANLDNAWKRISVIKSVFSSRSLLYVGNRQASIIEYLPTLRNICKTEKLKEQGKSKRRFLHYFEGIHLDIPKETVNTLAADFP
Chain of D(1A) dopamine receptor (Homo sapiens) (P21728 whole entry, looked up): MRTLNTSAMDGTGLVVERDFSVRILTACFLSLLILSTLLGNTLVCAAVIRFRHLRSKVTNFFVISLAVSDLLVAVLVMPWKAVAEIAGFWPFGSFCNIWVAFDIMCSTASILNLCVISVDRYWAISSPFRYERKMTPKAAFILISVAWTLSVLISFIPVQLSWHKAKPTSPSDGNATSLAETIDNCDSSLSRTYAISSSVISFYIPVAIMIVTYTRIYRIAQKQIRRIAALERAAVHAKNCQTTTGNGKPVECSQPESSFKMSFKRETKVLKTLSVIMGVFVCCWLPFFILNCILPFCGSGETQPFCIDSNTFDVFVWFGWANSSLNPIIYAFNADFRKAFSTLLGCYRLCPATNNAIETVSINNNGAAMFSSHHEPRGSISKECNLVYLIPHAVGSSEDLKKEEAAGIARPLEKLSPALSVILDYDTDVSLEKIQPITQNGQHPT
Chain of Peptidyl-prolyl cis-trans isomerase NIMA-interacting 1 (Homo sapiens) (Q13526 whole entry, looked up): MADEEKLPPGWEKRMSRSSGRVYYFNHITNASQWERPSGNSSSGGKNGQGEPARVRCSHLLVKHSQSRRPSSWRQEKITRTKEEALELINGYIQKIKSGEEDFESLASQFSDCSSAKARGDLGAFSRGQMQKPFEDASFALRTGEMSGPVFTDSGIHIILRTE
Chain of Galactokinase (Homo sapiens) (P51570 whole entry, looked up): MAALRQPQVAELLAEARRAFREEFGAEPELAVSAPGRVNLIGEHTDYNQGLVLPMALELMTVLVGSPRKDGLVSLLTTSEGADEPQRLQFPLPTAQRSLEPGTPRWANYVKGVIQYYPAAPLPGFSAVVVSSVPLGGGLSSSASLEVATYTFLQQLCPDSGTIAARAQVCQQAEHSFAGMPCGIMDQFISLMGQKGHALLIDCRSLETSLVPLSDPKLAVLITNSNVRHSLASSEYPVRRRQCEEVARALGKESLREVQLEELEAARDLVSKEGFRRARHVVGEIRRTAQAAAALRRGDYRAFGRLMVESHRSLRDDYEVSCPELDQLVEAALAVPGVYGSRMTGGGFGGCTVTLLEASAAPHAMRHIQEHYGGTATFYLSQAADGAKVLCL
Chain of Thyrotropin-releasing hormone receptor (Homo sapiens) (P34981 whole entry, looked up): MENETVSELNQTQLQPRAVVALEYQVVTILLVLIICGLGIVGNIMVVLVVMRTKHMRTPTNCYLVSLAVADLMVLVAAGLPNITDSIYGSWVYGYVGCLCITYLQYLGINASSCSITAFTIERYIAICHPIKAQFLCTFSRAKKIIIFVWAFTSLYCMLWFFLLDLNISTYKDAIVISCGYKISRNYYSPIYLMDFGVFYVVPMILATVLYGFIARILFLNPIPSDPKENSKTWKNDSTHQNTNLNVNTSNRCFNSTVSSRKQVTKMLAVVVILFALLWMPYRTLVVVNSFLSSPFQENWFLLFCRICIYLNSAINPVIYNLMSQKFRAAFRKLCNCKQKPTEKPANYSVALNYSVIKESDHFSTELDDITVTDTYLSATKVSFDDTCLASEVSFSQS
Chain of ATP-dependent 6-phosphofructokinase (Trypanosoma brucei brucei) (O15648 whole entry, looked up): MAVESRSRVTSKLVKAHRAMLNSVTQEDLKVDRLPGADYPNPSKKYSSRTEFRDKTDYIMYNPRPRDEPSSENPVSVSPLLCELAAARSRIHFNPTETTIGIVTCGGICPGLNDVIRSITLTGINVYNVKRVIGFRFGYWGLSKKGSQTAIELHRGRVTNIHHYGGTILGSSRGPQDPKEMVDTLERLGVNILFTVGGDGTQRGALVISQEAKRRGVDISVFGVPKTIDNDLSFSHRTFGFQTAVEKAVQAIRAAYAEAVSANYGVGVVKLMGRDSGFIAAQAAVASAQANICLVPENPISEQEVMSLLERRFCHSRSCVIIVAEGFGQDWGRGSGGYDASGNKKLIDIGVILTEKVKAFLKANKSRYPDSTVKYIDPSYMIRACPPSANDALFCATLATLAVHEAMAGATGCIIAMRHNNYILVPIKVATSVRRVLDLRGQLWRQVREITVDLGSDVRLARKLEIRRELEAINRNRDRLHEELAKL

O=c1cc(-c2ccc(O)cc2)oc2cc(O)cc(O)c12
-8.56%: viability change [4]
inactive: outcome [1] | Potency [2] | activation [3] 0.5% | outcome [4] | outcome [5] | outcome [6] | outcome [7]

CCOC(=O)O[C@]1(C(=O)OCCl)CC[C@@H]2[C@H]3CCC4=CC(=O)C=C[C@]4(C)[C@@H]3[C@@H](O)C[C@@]21C
inactive: outcome [8]

O=C(O)c1c(Cl)c(Cl)c(Cl)c(Cl)c1-c1c2cc(I)c(=O)c(I)c-2oc2c(I)c(O)c(I)cc12
inactive: outcome [8]

CC1(C)CCC2=C(O1)c1ccccc1C(=O)C2=O
inactive: outcome [1] | Potency [2] | Potency [9] | activation [3] -3.69%

C[N+](C)(C)CC(=O)O
inactive: outcome [1] | Potency [2] | outcome [10] | outcome [4] | outcome [7]
8.76%: viability change [4]

CC(=O)O[C@]1(C(C)=O)CC[C@H]2[C@@H]3C=C(Cl)C4=CC(=O)[C@@H]5C[C@@H]5[C@]4(C)[C@H]3CC[C@@]21C
2.19%: viability change [4]
inactive: Potency [2] | outcome [8] | Potency [9] | outcome [10] | outcome [4] | outcome [7]

CC/C(=C(\c1ccccc1)c1ccc(OCCN(C)C)cc1)c1ccccc1
7.91%: viability change [4]
inactive: Potency [2] | outcome [8] | Potency [9] | outcome [10] | activation [3] -2.75% | outcome [4] | outcome [5] | outcome [6] | outcome [7]

COc1cc2ncnc(Nc3ccc(F)c(Cl)c3)c2cc1OCCCN1CCOCC1
inactive: outcome [8]

C[C@@H](O)[C@H]1C(=O)N2C(C(=O)O)=C(S[C@@H]3CN[C@H](C(=O)N(C)C)C3)[C@H](C)[C@H]12
inactive: outcome [8]

CC(C)(C)c1ccc(C(O)CCCN2CCC(C(O)(c3ccccc3)c3ccccc3)CC2)cc1 (centres undefined)
inactive: outcome [1] | outcome [8] | Potency [9] | outcome [4] | outcome [5] | outcome [6] | outcome [7]
-16.1%: viability change [4]

Cc1cnc(C(=O)O)c[n+]1[O-]
inactive: outcome [8]

CC1(C)O[C@H]2C[C@@H]3[C@H]4CCC5=CC(=O)C=C[C@]5(C)[C@@]4(F)[C@@H](O)C[C@]3(C)[C@]2(C(=O)CO)O1
inactive: outcome [8]

CCn1cc(C(=O)O)c(=O)c2ccc(C)nc21
inactive: outcome [1] | Potency [2] | Potency [9] | outcome [10] | outcome [7]

O=c1c(-c2ccc(O)cc2)coc2cc(O)ccc12
1.29%: viability change [4]
inactive: outcome [1] | Potency [2] | outcome [4] | outcome [5] | outcome [6] | outcome [7]
active: Potency [9] 20.6 µM

O=C1Nc2ccc(Cl)cc2C(C#CC2CC2)(C(F)(F)F)O1 (centres undefined)
inactive: outcome [8]

CC1=C(/C=C/C(C)=C/C=C/C(C)=C/C(=O)Nc2ccc(O)cc2)C(C)(C)CCC1
inactive: outcome [8] | Potency [9] | activation [3] -0.438% | outcome [5] | outcome [6] | outcome [7]

CC(=O)N[C@@H](CS)C(=O)O
13.1%: viability change [4]
inactive: Potency [2] | outcome [8] | Potency [9] | outcome [10] | outcome [4] | outcome [5] | outcome [6] | outcome [7]

COc1cccc(-c2cc(=O)c3ccccc3o2)c1N
inactive: outcome [1] | Potency [2] | activation [3] -3.44% | outcome [4] | outcome [5] | outcome [6] | outcome [7]
active: Potency [9] 2.91 µM
-8.39%: viability change [4]

Clc1ccc(C(c2ccc(Cl)cc2)n2cc[n+](CC(OCc3ccc(Cl)cc3Cl)c3ccc(Cl)cc3Cl)c2)cc1 (centres undefined)
inactive: outcome [1] | Potency [2] | outcome [7]

O=c1[nH]cnc2c1ncn2[C@H]1CC[C@@H](CO)O1
inactive: outcome [8]

CCCCC1C(=O)N(c2ccccc2)N(c2ccccc2)C1=O
inactive: Potency [2] | Potency [9] | outcome [10] | activation [3] 1.38% | outcome [4] | outcome [5] | outcome [6] | outcome [7]
-3.3%: viability change [4]

CC(C)OC(=O)C(C)(C)Oc1ccc(C(=O)c2ccc(Cl)cc2)cc1
inactive: outcome [1] | Potency [2] | Potency [9] | outcome [4] | outcome [5] | outcome [6] | outcome [7]
3.23%: viability change [4]

O=C(O)Cc1cccc2ccccc12
inactive: outcome [8]
